Results from PubChem BioAssay (EPA / NIEHS).
Activity calls are given as the source filed them. Rule for the calls: active = hit-call score of the fitted dose curve at least 0.9, where 1 is the maximum; inactive = score below 0.9.

Assay: Tanguay_ZF_120hpf_EDEM: Oregon State University Tanguay Lab 120 Hour Post-fertilization zebrafish Assay for Edema Malformation (AID 2284400)
Method: Tanguay_ZF_120hpf is a whole embryo, multiplexed endpoint assay using zebrafish larvae exposed for 120 hours post fertilization on a 96-well plate.Tanguay_ZF_120hpf_EDEM is one of one assay component(s) measured or calculated from the Tanguay_ZF_120hpf assay. It is designed to make measurements of zebrafish development as detected with brightfield microscopy of developing zebrafish embryos.Data from the assay component Tanguay_ZF_120hpf_EDEM was analyzed into 1 assay endpoints. This assay endpoint, Tanguay_ZF_120hpf_EDEM, was analyzed in the positive analysis fitting direction relative to DMSO as the negative control and baseline of activity. Using a type of morphology reporter, gain-of-signal activity can be used to understand changes in developmentals as they relate to the whole embryo. To generalize the intended target to other relatable targets, this assay endpoint is annotated to the zebrafish development intended target family, where the subfamily is embryonic edema.
Zebrafish husbandry: Tropical 5D wild-type adult zebrafish were housed in at an approximate density of 1000 per 100 gallon tank at the Sinnhuber Aquatic Research Laboratory, Oregon State University, Corvallis, OR. Each tank was kept at standard laboratory conditions of 28C on a 14-h light/10-h dark photoperiod in fish water consisting of reverse osmosis water supplemented with a commercially available salt (Instant Ocean). Spawning funnels were placed into the tanks the night prior, and embryos were collected and staged. To increase bioavailability, the chorion was enzymatically removed using pronase (63.6mg/ml, >/= 3.5U/mg, Sigma-Aldrich: P5147) at 4 hours post fertilization (hpf) using a custom automated dechorionator.Chemical exposures: Six hpf dechorionated embryos were placed 1 embryo per well in a 96-well plate prefilled with 90 ul of EM using automated embryo placement systems (AEPS). Ten microliters of each row of dilution plate 2 was added to 2 exposure plates. The final DMSO concentration used was 0.64% (vol/vol). Thirty-two embryos were also exposed to 5uM trimethyltin chloride (positive control). Plates were sealed to prevent evaporation and foil covered to reduce light exposure and kept in a 28C incubator. Embryos were statically exposed until 120 hpf. At 24 hpf, embryos were assessed for photomotor response using a custom photomotor response analysis tool (PRAT) and for developmental toxicity endpoints (MO24: mortality at 24 hpf, DP: developmental progression, SM: spontaneous movement, and NC: notochord distortion). At 120 hpf, locomotor activity was measured using Viewpoint Zebralab and assessed for 13 endpoints. Zebrafish acquisition and analysis program (ZAAP), a custom program designed to inventory, acquire, and manage zebrafish data, was used to collect developmental endpoints as either present or absent (i.e., binary responses were recorded). If mortality occurred for an embryo (at either 24 or 120 hpf), the non-mortality endpoints were not measured.

| Compound | outcome | AC50 |
| --- | --- | --- |
| FC(F)(F)C(F)(F)C(F)(F)CC1CO1 (configuration not stated) | inactive | – |
| OC(O)C(F)(F)C(F)(F)F | inactive | – |
| NC(=O)C(F)(F)C(F)(F)C(F)(F)C(F)F | inactive | – |
| FC(F)(F)C(F)(F)C(F)(F)C(F)(F)C(F)(F)C(F)(F)C(F)(F)CCI | inactive | – |
| OCC(F)(F)C(F)(F)C(F)(F)C(F)(F)C(F)(F)C(F)(F)CO | inactive | – |
| O=C(F)C1(F)C(F)(F)C(F)(F)C(F)(F)C(F)(F)C1(F)F | inactive | – |
| OCC(F)(F)C(F)(F)C(F)(F)CO | inactive | – |
| C[Si](Cl)(Cl)CCC(F)(F)C(F)(F)C(F)(F)C(F)(F)C(F)(F)C(F)(F)F | inactive | – |
| O=S(=O)(Cl)C(F)(F)C(F)(F)C(F)(F)C(F)(F)C(F)(F)C(F)(F)C(F)(F)C(F)(F)F | inactive | – |
| CNS(=O)(=O)C(F)(F)C(F)(F)C(F)(F)C(F)(F)C(F)(F)C(F)(F)C(F)(F)C(F)(F)F | – | 47.8 µM (active) |
| CN(C(=O)C(F)(F)C(F)(F)C(F)(F)F)[Si](C)(C)C | inactive | – |
| CCN(CCO)S(=O)(=O)C(F)(F)C(F)(F)C(F)(F)C(F)(F)C(F)(F)C(F)(F)C(F)(F)C(F)(F)F | inactive | – |
| O=S(=O)(O)CCC(F)(F)C(F)(F)C(F)(F)C(F)(F)F | inactive | – |
| O=S(=O)(O)CCC(F)(F)C(F)(F)C(F)(F)C(F)(F)C(F)(F)C(F)(F)C(F)(F)C(F)(F)F | inactive | – |
| O=C(O)CCC(F)(F)C(F)(F)C(F)(F)F | inactive | – |
| O=C(O)C(F)(F)C(F)(F)C(F)(F)OC(F)(F)F | inactive | – |
| NC(=O)C(F)(F)C(F)(F)C(F)(F)C(F)(F)C(F)(F)C(F)(F)C(F)(F)F | inactive | – |
| NS(=O)(=O)C(F)(F)C(F)(F)C(F)(F)C(F)(F)C(F)(F)C(F)(F)F | inactive | – |
| NC(O)(C(F)(F)F)C(F)(F)F | inactive | – |

| Compound | outcome | AC50 |
| --- | --- | --- |
| NC(=O)C(F)(F)C(F)(F)C(F)(F)C(F)(F)C(N)=O | inactive | – |
| O=C(O)CCC(F)(F)C(F)(F)C(F)(F)C(F)(F)C(F)(F)C(F)(F)C(F)(F)F | inactive | – |
| OCCCCC(F)(F)C(F)(F)C(F)(F)C(F)(F)F | inactive | – |
| CO[Si](C)(CCC(F)(F)C(F)(F)C(F)(F)C(F)(F)C(F)(F)C(F)(F)F)OC | inactive | – |
| O=C(O)C(F)(F)C(F)(F)C(F)(F)C(=O)O | inactive | – |
| COC(F)(C(F)F)C(F)(F)F (configuration not stated) | inactive | – |
| FC(F)(F)C(F)(F)C(F)(F)C(F)(F)C(F)(F)C(F)(F)CC[Si](Cl)(Cl)Cl | inactive | – |
| OCC(F)(F)C(F)(F)C(F)(F)C(F)(F)C(F)(F)C(F)(F)C(F)(F)C(F)(F)CO | inactive | – |
| C=CC(=O)OCCC(F)(F)C(F)(F)C(F)(F)C(F)(F)F | inactive | – |
| OCC(O)CC(F)(F)C(F)(F)C(F)(F)C(F)(F)F (configuration not stated) | inactive | – |
| OCC(O)CC(F)(F)C(F)(F)C(F)(F)C(F)(F)C(F)(F)C(F)(F)C(F)(F)C(F)(F)F (configuration not stated) | – | 5.23 µM (active) |
| CCOC(=O)CC(=O)C(F)(F)C(F)(F)F | inactive | – |
| C=CC(=O)OCC(F)(F)C(F)(F)C(F)(F)COC(=O)C=C | – | 20.9 µM (active) |
| O=C(O)C(F)(F)C(F)(F)C(F)(F)OC(F)(C(F)(F)F)C(F)(F)F | inactive | – |
| O=S(=O)(OCC(F)(F)F)C(F)(F)C(F)(F)C(F)(F)C(F)(F)F | inactive | – |
| C=CC(=O)OCC(F)(F)C(F)(F)C(F)(F)C(F)(F)C(F)(F)C(F)(F)C(F)(F)C(F)F | inactive | – |
| NC(=O)C(F)(F)C(F)(F)C(F)(F)F | inactive | – |
| OCCCC(F)(F)C(F)(F)C(F)(F)C(F)(F)C(F)(F)C(F)(F)C(F)(F)C(F)(F)F | inactive | – |
